40 molecules from PubChem BioAssay (Tox21) can be followed below.

Each structure is given as a SMILES string. “And” between values parts separate entries of the source, which are not always exact repeats. Identical values can stand only once. Inconclusive results are not listed. Where a call stands in place of a potency, no number is given. A structure can be active in one record and inactive in another. The source made the active and inactive calls. Calls come from the whole dose curve; as a rule, active = well fitted cell-killing curve with a large enough effect in the repeat runs (not every such curve was filed as active); inconclusive = weak or mixed curves, or effect the other way; inactive = no such curve, though single readings can be large or run the other way.
Potency is the fitted concentration of half-maximal effect.

The nature of the assay: qHTS assay to identify small molecule antagonists of the farnesoid-X-receptor (FXR) signaling pathway - cell viability counter screen (AID 743221). Note: nearly all actives have a fitted effect of over 50% in size. Conditions: FXR-bla HEK293T viability, CellTiter-Glo luminescence, 16 h; series mostly up to 62.6 µM; activity change, negative = cytotoxicity: at the top concentration. The source says:
National Center for Advancing Translational Sciences [NCATS]
NIH Chemical Genomics Center [NCGC]
U.S. Environmental Protection Agency [EPA]
National Institutes of Environmental Health Sciences [NIEHS]
National Toxicology Program [NTP]
U.S. Food and Drug Administration [FDA]
The farnesoid-X-receptor (FXR), a nuclear hormone receptor, is highly expressed in liver, intestine, kidney and adrenal cortex. Natural ligands of FXR are the bile acids (Cholic acid, Chenodeoxy cholic acid etc). FXR is an important regulator of diverse metabolic pathways, including the bile acid homeostasis, lipid and glucose metabolisms. FXR regulates the expression of target genes by binding either as a monomer or as a heterodimer with the retinoid X receptor (RXR). Numerous studies have reported that FXR exerts protective function during cholestasis, diabetes, liver regeneration, and cancer. To identify compounds that inhibit FXR signaling, GeneBLAzer FXR-UAS-bla HEK 293T cell line (Invitrogen, Carlsbad, CA) containing a beta-lactamase reporter gene under the control of a UAS response element was used to screen the Tox21 10K compound library. The cytotoxicity of the Tox21 compound library against the FXR-bla cell line was tested in parallel by measuring the cell viability using CellTiter-Glo assay in the same wells.
Tox21 Assay Protocol Summary:
FXR-bla cells were dispensed at 5000 cells/5uL/well in 1536-well black wall/clear bottom plates using a Multidrop Combi (Thermo Fisher Scientific, Waltham, MA) dispenser. After the assay plates were incubated at 37 C and 5% CO2 for 5 h, 23 nL of compounds dissolved in DMSO, positive controls or DMSO only was transferred to the assay plate by a Pintool station (Kalypsys, San Diego, CA), followed by addition of 1 uL Chenodeoxycholic acid (50 uM, final concentration in the wells). The assay plates were incubated at 37C for 16 h. After 1 uL of LiveBLAzerTM B/G FRET substrate was added using a Bioraptr Flying Reagent Dispenser (FRD) workstation (Beckman Coulter, Indianapolis, IN), the plates were incubated at room temperature for 2 h, and fluorescence intensity was measured by an Envision plate reader (PerkinElmer, Shelton, CT). For cell viability readout that measures cytotoxicity, 4uL/well of CellTiter-Glo reagent was added into the assay plates using a Bioraptr FRD. After 30 min incubation at room temperature, the luminescence intensity in the plates was measured using a ViewLux plate reader (PerkinElmer).
For the molecule `c1ccc2c(c1)ccc1ccccc12`, the Potency result is “inactive”. The same measure, in the same setting: as for `c1ccc(OCCOc2ccccc2)cc1`, the entry is “inactive”; as for `CSCCC=O`, “inactive”. Same read-out and setting: as for `CCCCC(CC)COC(=O)C(C#N)=C(c1ccccc1)c1ccccc1` (stereo not given), the entry is “inactive”. For the molecule `Fc1ccc(Br)cc1`, the Potency result is “inactive”.

`CN(C)CCC(c1ccccc1)c1ccccn1` (stereo not given): the Potency result is “inactive”. Regarding `O=S(=O)(O)c1ccc2ccccc2c1`, the Potency result is “inactive and 34.8 µM (active)”. For `O=[N+]([O-])c1ccc(/C=C/c2ccc([N+](=O)[O-])cc2S(=O)(=O)O)c(S(=O)(=O)O)c1`, the Potency result was “inactive”. Regarding `OCCOCCN1CCN(C2=Nc3ccccc3Sc3ccccc32)CC1`, the Potency entry was “inactive”.

For `CC(=O)CC(=O)Nc1ccccc1C`, the Potency result was “inactive”.

Turning to `Nc1cc([N+](=O)[O-])ccc1O`, the Potency entry was “inactive”. `c1ccc2scnc2c1`: the “activity change, negative = cytotoxicity” value is -1.03% (inactive). On to `O=C(Oc1ccccc1)c1ccccc1`, for which the Potency result was “inactive”. For the molecule `O=C(O)c1cc(=O)c2c(OCC(O)COc3cccc4oc(C(=O)O)cc(=O)c34)cccc2o1`, the Potency result was “inactive”. As for `CCCCCCCC(=O)OC`, the Potency entry was “inactive”.

Take `COc1ccc(Cl)cc1C(=O)NCCc1ccc(S(=O)(=O)NC(=O)NC2CCCCC2)cc1`: the Potency result was “inactive”.

For the molecule `O=C1CCC(N2C(=O)c3ccccc3C2=O)C(=O)N1` (stereo not given), the Potency entry was “inactive”. With `CCCCCC1=CCCC1=O`, the Potency entry was “inactive”. The same measure, in the same setting: next, `Cc1ccc(N(C)C)cc1`: “inactive”; `CCCCCC(N)=O`: “inactive”.

As to `O=c1[nH]nnc2ccccc12`, the Potency entry is “inactive”. The same measure, in the same setting: as for `C[Si](O[Si](C)(C)C)O[Si](C)(C)C`, the entry is “inactive”; as for `CC1=C(C)S(=O)(=O)CCS1(=O)=O`, “inactive”.

Take `COc1cc(Cc2cnc(N)nc2N)cc(OC)c1OC`: the Potency entry was “inactive”. Same read-out and setting: next, `CCCC(C)=O`: “inactive”; `COc1ccc2cc([C@H](C)C(=O)O)ccc2c1`: “inactive”.

For `O=C(O)c1ccc2c(c1)C(=O)OC2=O`, the Potency result is “inactive”. The same measure, in the same setting: next, `OC[C@H]1O[C@@](CO)(O[C@H]2O[C@H](CO)[C@@H](O)[C@H](O)[C@H]2O)[C@@H](O)[C@@H]1O`: “inactive”; `Cc1ccc(S(N)(=O)=O)cc1`: “inactive”; `O=S1(=O)CC=CC1`: “inactive”.

For the molecule `OCCOCCOCCO`, the Potency result is “inactive”.

`CCCCC(CC)COC(=O)CS` (stereo not given): the Potency result was “inactive”.

As for `Cc1ccc2oc(=O)ccc2c1`, the Potency entry is “inactive”. Same read-out and setting: as for `O=P(OC(CCl)CCl)(OC(CCl)CCl)OC(CCl)CCl`, the entry is “inactive”; as for `CCCCC(CC)COC(=O)CCCCC(=O)OCC(CC)CCCC` (stereo not given), “inactive”. For the molecule `CCCCCCCCC/C=C/CC1CC(=O)OC1=O` (stereo not given), the “activity change, negative = cytotoxicity” value was -11.5% [at 81.1 µM] (inactive).

On to `C#CCN(C)Cc1ccccc1`, for which the Potency entry is “inactive”. The same measure, in the same setting: as for `CC(C)CC(=O)CC(C)C`, the entry is “inactive”; as for `O=C=NCCCCCCN=C=O`, “inactive”. On the same count and under the same terms, as for `CC(C)(C)[C@@H](O)[C@@H](Cc1ccc(Cl)cc1)n1cncn1`, the entry is “inactive”.
